# Reference: PMC13494018
# B1: d1r6_design_ppi_81_dldesign_0_cycle1_af2pred (protein)
# chain: AATQQILITAAVMLEERLDELGRAAEVAAMALLYGAAFGSLEKAREKLEELAATLSAEEAARARATFDEAVAAAQAAA
# B2: d1r6_design_ppi_106_dldesign_0_cycle0_af2pred (protein)
# chain: AAISRAMYHHALGLADAANREAHLAAAAALRAALSPEDAARAEAQIAKIEAAAAANQAAAAAARAARAAAA
# B3: d1r6_design_ppi_780_dldesign_0_cycle1_af2pred (protein)
# chain: NAAATRAFSLAVARQAEETAKQVAGVDPELAKKLKELAKEVRKLAADPATHLQAVEATIEALKAIGEANKKLA
# B4: d1r6_design_ppi_2_dldesign_0_cycle1_af2pred (protein)
# chain: EQYFTDRDIAAAEAAAAKYAALAADPEARAYAARFREAAALIRDPATRAEGIDLLAATEAAAAAHAKALAA
# B5: d1r6_design_ppi_166_dldesign_0_cycle0_af2pred (protein)
# chain: SAVAADGAAALAVAADLMAAGKEYAAAGDLANAARAYQSARALAATMAAAAAAAGDAATAAALAAAAAAAAAAEAEVKA
# B6: d1r7_design_ppi_3_dldesign_0_cycle1_af2pred (protein)
# chain: AAEAAALYEATRAAAEALARVDPALAAEAARLRGQALRYYSLTFVDPAAGRAGVAAVLAEAKRLLAAARARA
# B7: d1r6_design_ppi_612_dldesign_0_cycle1_af2pred (protein)
# chain: GAALEEQAKKIAEEAIEKIKKGAETGSLSPEEILALASKTVAQLSAIAIASKGGVAAGAGAVEVQKVAAEAL
# B8: d1r6_design_ppi_250_dldesign_0_cycle0_af2pred (protein)
# chain: SAALAAARGAILQAALSLGVERAREAFARVEASDPAEAAALAEALAAEAAARDPAIGARAAAGAAALRAA
# B9: d1r6_design_ppi_725_dldesign_0_cycle0_af2pred (protein)
# chain: AELAATHMAGVEALNRARAAAVALVALDPARGAAWLAEADELGRRLNEAAADASRAEELKRITEELEKLAERIAAERDAAAA
# B10: d1r6_design_ppi_106_dldesign_0_cycle1_af2pred (protein)
# chain: DLISKAVYYYALGIADPANAAEYKAKAQAEIDKLSPEEAAKAKAELEKVTKSQEELAAKSAERAAARAAAA
# B11: d1r6_design_ppi_265_dldesign_0_cycle1_af2pred (protein)
# chain: AAAQARALGAVAKQAVLDGKFDEAKQLIEGLVNLAQADPAAAPQAAKEMKEIAKAAEEKAKADPANAAKYKALAKVAAAAAKEAEKAA
# B12: d1r6_design_ppi_627_dldesign_0_cycle1_af2pred (protein)
# chain: DEVQREIRERVERGRETAKRAAQHPATAPIAAAIRATAERAEAASSDPERALNYAQMTDVAIANGELALAQVAA
# B13: d1r6_design_ppi_754_dldesign_0_cycle1_af2pred (protein)
# chain: GKEEELLKKAKEYFEEAEKYIKELEEVAAKAGPAAKGLVTFTKNYFERLKAKAEKATPEEALKLAKEAYDFAKDALEAAKTTLAALE
# B14: d1r6_design_ppi_480_dldesign_0_cycle1_af2pred (protein)
# chain: AAETQQAADIIIANAEHAKRLAKENPEAGEKLVEVLEESAKWVEAKDPEAGAKAKKAVEEAKKVAEAVKAAREAAKALA
# B15: d1r6_design_ppi_647_dldesign_0_cycle0_af2pred (protein)
# chain: SKAELLAYKALAAAAKNALEQVKTGEEAEKAVESLKKMAEALGDEETAKLAEEALKAIKKSKEEGEKKLEEAKKYAEKKAKEAA
# B16: d1r6_design_ppi_17_dldesign_0_cycle0_af2pred (protein)
# chain: MDFAASAQAAQRDAERLAERGIASGDAADLRRATEAVEQLLEIVQGLAAQGAAEAGEQLQAAVERTRAALERTRAAAAAAEAAAA
# B17: d1r6_design_ppi_671_dldesign_0_cycle1_af2pred (protein)
# chain: AVEEALKKAEEAAKELEKVAKELGDKEAKEKAKQVKSLIEFAKVAAEAGDEKTALHAAKQAKELAEKALKEAKAKLEAKKAEEEKLKK
# B18: d1r6_design_ppi_906_dldesign_0_cycle0_af2pred (protein)
# chain: AAAAQAEVTIKMGEAVIKQGEEWIEHPEYAEHAAKLLEAVADIAKATAKAAAAADAELAKKVEETRKKLEEVREKAKAVAEA
# B19: d1r6_design_ppi_905_dldesign_0_cycle0_af2pred (protein)
# chain: AAVEAAQEEALRALEEARALAREVLAADPERAARVAARIEEAAELVRDGEKINEGLALLVELAAESPAEVKPALMRAAALAGRAYVLR
# Molecular target: CD276, Q5ZPR3
# Sequence (Q5ZPR3 whole entry): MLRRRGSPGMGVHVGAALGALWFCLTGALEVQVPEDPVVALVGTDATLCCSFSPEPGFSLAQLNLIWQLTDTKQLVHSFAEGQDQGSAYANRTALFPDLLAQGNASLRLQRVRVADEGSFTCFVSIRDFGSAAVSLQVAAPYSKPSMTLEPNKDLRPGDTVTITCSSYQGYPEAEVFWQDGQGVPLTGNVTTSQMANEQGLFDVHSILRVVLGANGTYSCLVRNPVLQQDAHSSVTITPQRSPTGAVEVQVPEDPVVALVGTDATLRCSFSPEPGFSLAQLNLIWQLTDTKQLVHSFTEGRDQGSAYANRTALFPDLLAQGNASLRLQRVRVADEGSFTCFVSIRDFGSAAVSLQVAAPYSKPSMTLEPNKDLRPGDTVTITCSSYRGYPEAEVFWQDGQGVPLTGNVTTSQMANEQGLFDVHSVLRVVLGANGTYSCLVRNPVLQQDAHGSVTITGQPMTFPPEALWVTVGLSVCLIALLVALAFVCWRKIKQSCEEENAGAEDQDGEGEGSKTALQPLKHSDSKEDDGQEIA
row,Binder,binding in a display sort
1,B1,not found (inactive)
2,B2,not found (inactive)
3,B3,not found (inactive)
4,B4,not found (inactive)
5,B5,not found (inactive)
6,B6,not found (inactive)
7,B7,not found (inactive)
8,B8,not found (inactive)
9,B9,not found (inactive)
10,B10,not found (inactive)
11,B11,not found (inactive)
12,B12,not found (inactive)
13,B13,not found (inactive)
14,B14,not found (inactive)
15,B15,not found (inactive)
16,B16,not found (inactive)
17,B17,not found (inactive)
18,B18,not found (inactive)
19,B19,not found (inactive)
